These compounds were tested against NAD-dependent deacetylase Sirtuin 1 (human, UniProt Q96EB6) (assay: primary screen, percent inhibition; higher = more effect of the substance). Conditions: 10 µM.
Design: mean of n = 4
Method: Note that the inhibitory assay was conducted with NAD+.

NAD-dependent deacetylase Sirtuin 1, sequence (Q96EB6 2-747 limits assumed): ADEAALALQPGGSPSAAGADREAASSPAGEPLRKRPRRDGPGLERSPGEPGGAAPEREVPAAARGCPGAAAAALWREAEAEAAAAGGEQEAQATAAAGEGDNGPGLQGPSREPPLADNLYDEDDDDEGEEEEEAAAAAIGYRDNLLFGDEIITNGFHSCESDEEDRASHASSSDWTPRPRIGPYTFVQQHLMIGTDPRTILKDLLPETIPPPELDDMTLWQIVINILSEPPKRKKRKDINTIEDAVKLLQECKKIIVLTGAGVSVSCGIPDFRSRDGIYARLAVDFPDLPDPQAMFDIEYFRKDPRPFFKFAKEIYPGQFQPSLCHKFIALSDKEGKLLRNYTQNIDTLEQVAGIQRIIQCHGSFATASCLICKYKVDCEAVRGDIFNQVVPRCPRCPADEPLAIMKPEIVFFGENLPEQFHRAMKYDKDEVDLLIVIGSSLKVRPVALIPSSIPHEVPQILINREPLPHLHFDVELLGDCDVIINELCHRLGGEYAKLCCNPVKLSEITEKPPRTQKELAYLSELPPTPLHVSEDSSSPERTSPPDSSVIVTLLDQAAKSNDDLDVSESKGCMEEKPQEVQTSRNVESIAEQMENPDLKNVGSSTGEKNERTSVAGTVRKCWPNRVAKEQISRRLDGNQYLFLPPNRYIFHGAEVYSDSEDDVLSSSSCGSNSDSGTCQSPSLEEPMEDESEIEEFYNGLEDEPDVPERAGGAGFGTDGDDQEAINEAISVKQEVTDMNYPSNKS

SMILES	TSA(without NAD+) / Inhibitory assay (Promega kit) / Mean (%)	TSA(with NAD+) / Inhibitory assay (Promega kit) / Mean (%)
NC(=O)C1CCN(c2nc(CSc3ccccc3)nc3sc4c(c23)CCCC4)CC1	12.9	
Cc1ccc(N(C)S(=O)(=O)c2cccc(C(=O)Nc3ccc4c(c3)C(=O)N(C)C4=O)c2)cc1		25
c1ccc(-c2[nH]c3c(ccc4ccccc43)c2-c2ccccc2)cc1	-0.157	
CCn1c2ccccc2c2cc(NC(=O)C(C)OC(=O)c3cccc(S(=O)(=O)Nc4ccc(Cl)cc4)c3)ccc21 (stereo not shown)	23.9	
CN(c1ccccc1)S(=O)(=O)c1cccc(NC(=O)CCCc2c[nH]c3ccccc23)c1	-10.4	
O=C1NC(=S)NC(=O)C1=Cc1cn(-c2ccccc2)nc1-c1cc2ccccc2o1		57.2
Cc1nc(-c2ccc(CCNC(=O)c3ccc(NC(=O)c4cccs4)cc3)s2)cs1	27	
O=C(CCc1c[nH]c2ccccc12)Nc1nnc(-c2ccccc2)o1	10.8	
Cc1ccc(N(C)S(=O)(=O)c2cccc(C(=O)Nc3ccc(C(N)=O)cc3)c2)cc1	0.783	
Cc1nc(N2CCC(C(N)=O)CC2)c2c3c(sc2n1)CCCC3	11.5	
CCOc1cc(/C=N/NC(=O)c2cc3c(s2)CCCC3)ccc1OCC(=O)Nc1cccc(C(F)(F)F)c1	-2.14	
COC(=O)c1cc(-c2csc(NC(=O)c3cccc(NC(=O)c4cnoc4C)c3)n2)c[nH]1	30.1	
NC(=O)C1CCN(c2nc(-c3cccnc3)nc3sc4c(c23)CCCC4)CC1		39.7
Cc1sc2nc(CSc3ccccc3)nc(N3CCC(C(N)=O)CC3)c2c1C	-36.8	
NCc1nc2c(cnn2-c2ccccc2)c(=O)[nH]1	62.5	
O=C(NC(=S)Nc1ccc(-c2nc3ccccc3[nH]2)cc1)C12CC3CC(CC(C3)C1)C2	22.7	
NC(=O)c1cccc(NC(=O)c2cc3c(s2)-c2ccccc2CC3)c1	4.33	
COc1ccc(N(C)S(=O)(=O)c2cccc(C(=O)Nc3ccc(Cl)cc3)c2)cc1		17.6
NC(=O)C1CCN(c2nc(-c3cccs3)nc3sc4c(c23)CCCC4)CC1	0.0174	
O=C1NC(=O)c2ccccc2/C1=C\NNC(=O)C12CC3CC(CC(C3)C1)C2		27.6

SMILES	TSA(without NAD+) / Inhibitory assay (Promega kit) / Mean (%)	TSA(with NAD+) / Inhibitory assay (Promega kit) / Mean (%)
CCCCCCCCNC(=O)/C(C#N)=C/c1c[nH]c2ccccc12	9.56	
COc1ccc2cc(/C=C/C(=O)Nc3ccc(C(N)=O)cc3)ccc2c1		19.8
Cc1sc2nc(-c3cccs3)nc(N3CCC(C(N)=O)CC3)c2c1C	-0.574	
NC1=Nc2nc3ccccc3n2C(c2ccc(-c3ccc(C(=O)O)cc3)o2)N1 (stereo not shown)	17.6	
COc1ccc(N(C)S(=O)(=O)c2cccc(C(=O)Nc3ccc(-n4cnnn4)cc3)c2)cc1	26.1	
N#CC(C(=O)c1ccc(NS(=O)(=O)c2ccccc2)cc1)c1nc(-c2ccccn2)cs1 (stereo not shown)	-150	
Cc1cccc(NS(=O)(=O)c2cccc(C(=O)OCC(=O)NC(=O)NC34CC5CC(CC(C5)C3)C4)c2)c1		31
Cc1ccc(C(=O)Nc2ccc(NC(=O)NCC3CCCO3)cc2)cn1 (stereo not shown)	-1.1	
O=C1/C(=C\c2cc(Br)cc(Br)c2O)CC/C1=C\c1cc(Br)cc(Br)c1O	44.3	
O=C(NN/C=C1/C(=O)N(c2cccc(C(F)(F)F)c2)C(=O)c2ccccc21)c1cccc(S(=O)(=O)Nc2ccccc2Cl)c1	-38.6	
COc1ccc(N(C)S(=O)(=O)c2cccc(C(=O)Nc3ccc(Br)c(C(F)(F)F)c3)c2)cc1	5.07	
O=C(COc1ccccc1C(=O)Nc1ccc(S(=O)(=O)Nc2nccs2)cc1)Nc1cccc(C(F)(F)F)c1	10.1	
COc1ccc(NC(=O)c2ccc(NC(=O)COC(=O)C34CC5CC(CC(Br)(C5)C3)C4)cc2)cc1	17.2	
COc1ccc(N(C)S(=O)(=O)c2cccc(C(=O)Nc3ccc4ccccc4c3)c2)cc1	-4.02	
COc1ccc(N(C)S(=O)(=O)c2cccc(C(=O)Nc3ccc(Br)cc3)c2)cc1		29.2
O=C(Nc1cccc(S(=O)(=O)N2CCOCC2)c1)c1cn(-c2ccccc2)nc1-c1ccc(Cl)cc1	13.8	
Cc1ccc([N+](=O)[O-])cc1S(=O)(=O)Nc1ccc(C(=O)OC(C)C(=O)NC23CC4CC(CC(C4)C2)C3)cc1 (stereo not shown)	-3.81	
CC(=C/c1ccccc1)/C=N/NC(=O)c1cc(-c2ccc(C)cc2)n[nH]1	0.0522	
Cc1ccc(N(C)S(=O)(=O)c2cccc(C(=O)Nc3ccc(Br)c(C)c3)c2)cc1		27
O=C1/C(=C/c2cnn(-c3ccccc3)c2)Oc2cc(O)ccc21	9.45	

From paper PMC6925144, “A prospective compound screening contest identified broader inhibitors for Sirtuin 1” (Scientific Reports, 2019)
